The text below walks through data of the supplement of paper PMC10338343.

± gives the standard deviation.

In assay [1] the test system is MILI (PIWIL2) piRISC loaded with piRNA #1 (26 nt). The experiment in a line: pre-steady-state target cleavage rate (min^-1); guide: piRNA #1 5'p-UGAGGUAGUAGGUUGUAUAGUAUCCA; higher = faster piRNA-guided slicing of the target. Particulars: auxiliary factor: 500 nM mouse GTSF1. In a few lines:
(§1)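 A transcribed, DNA-blocked target RNA library (0.1 nM) and 1 nM active affinity-purified piRISC bearing one synthetic guide were incubated in HEPES–potassium acetate buffer at 33 °C for 0–8 or 0–960 min, either with or without 500 nM GTSF1 partner protein. Uncleaved targets were sequenced, normalised to depth and to weakly complementary targets, and pooled over three trials, with k3 capped at 0.0001 min^-1. The pre-steady-state cleavage rate was derived with a burst-and-steady-state fit.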

Assay [2] concerns EfPiwi piRISC loaded with piRNA #1 (26 nt). The experiment in a line: pre-steady-state target cleavage rate (min^-1); auxiliary factor: 500 nM Ephydatia muelleri Gtsf1; guide: piRNA #1 5'p-UGAGGUAGUAGGUUGUAUAGUAUCCA; MIWI and MILI are mouse PIWI proteins and EfPiwi is from a freshwater sponge; tags in brackets are library labels; higher = faster piRNA-guided slicing of the target. In outline:
as §1

GGAGACCUAUGUAAUACAACCUACUACCUCA: the entries for the “pre-steady-state target cleavage rate” value in assay [1] and in assay [2] were 0.0179 ± 0.0049 and 0.00412 ± 0.0028, respectively.
As to GGAGACCAAUACUAUACAACCUACUACCUCA, the “pre-steady-state target cleavage rate” value in assay [1] turned out to be 0.193 ± 0.021; in assay [2], 0.5 ± 0.18.
Turning to GGAGACGAUACUUAUACAACCUACUACCUCA, the entries for the “pre-steady-state target cleavage rate” value in assay [1] and in assay [2] were 0.139 ± 0.012 and 0.0473 ± 0.017, respectively.
